PubChem BioAssay
Values without a mark were called inactive. For some of these results: Results with a measured potency or affinity are listed apart. Active and inactive are the calls of the source. Unless noted, no rule for the calls is given here.

Legend:
[1] = antimalarial activity against Dd2 strain (AID 2302;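 active = growth inhibition above 50% at the single 2 µM test dose, taken to imply half-maximal potency below 2 µM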;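 also: 0% = DMSO untreated growth and 100% = chloroquine plus artemisinin killed control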); conditions: P. falciparum Dd2 in RBCs, LDH growth readout, 72 h; at 2 µM; hits give high values
[2] = human hepatoma cell viability loss – ATP luminescence, cytotoxicity control for P. falciparum antimalarial project, primary screen (AID 2303;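 active = inhibition above 50%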;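 also: 0% = DMSO wells and 100% = digitonin-killed cells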); conditions: HepG2 viability, 24-48 h, at 10 µM, hits give high values
[3] = molecular target: L-lactate dehydrogenase (Plasmodium falciparum (isolate CDC / Honduras)) (UniProt Q27743); assay: PfLDH activity inhibition – cell lysate, 3D7 strain, counter-screen for P. falciparum growth inhibition project (AID 2304);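 also: 0% = vehicle and 100% = reference inhibitor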; conditions: P. falciparum 3D7 crude extract, LDH APAD/NBT absorbance; at 2 µM; hits give high values
[4] = inhibition of 3D7 malaria parasite growth – strain 3D7 (AID 2306);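 also: 0% = DMSO wells and 100% = chloroquine plus artemisinin control wells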; conditions: P. falciparum 3D7 erythrocytic growth, LDH absorbance, 72 h; at 2 µM; hits give high values
[5] = molecular target: Calcium-dependent protein kinase 1 (Plasmodium falciparum (isolate 3D7)) (UniProt P62344); assay: PfCDPK1 kinase inhibitors, biochemical, TCAMS library (AID 1159585; cut-off not given, nearly all actives have IC50 up to about 0.98 µM;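 also: inhibitors leave more ATP so luminescence rises with inhibition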); conditions: recombinant PfCDPK1, Kinase-Glo ATP depletion luminescence
[6] = molecular target: Plasmodium falciparum protein kinase 6 (PK6, PF3D7_1337100) (UniProt Q8IDW1); assay: PfPK6 kinase inhibitors, biochemical, TCAMS library (AID 1159586); conditions: recombinant PfPK6, Kinase-Glo ATP depletion luminescence
[7] = molecular target: Protein kinase 7 (PK7), Plasmodium falciparum 3D7 (PF3D7_0213400) (UniProt Q7YTF7); assay: inhibition of Plasmodium PK7 catalytic activity – biochemical, TCAMS antimalarial set, Kinase-Glo luminescence (AID 1159587); conditions: recombinant PfPK7, Kinase-Glo ATP depletion luminescence
[8] = molecular target: Calcium-dependent protein kinase 4 (Plasmodium falciparum (isolate 3D7)) (UniProt Q8IBS5); assay: PfCDPK4 kinase inhibitors, biochemical, TCAMS library (AID 1159588; cut-off not given, nearly all actives have IC50 up to about 0.91 µM); conditions: recombinant PfCDPK4, Kinase-Glo ATP depletion luminescence
Calcium-dependent protein kinase 4 (Plasmodium falciparum (isolate 3D7)), sequence (Q8IBS5 whole entry, looked up): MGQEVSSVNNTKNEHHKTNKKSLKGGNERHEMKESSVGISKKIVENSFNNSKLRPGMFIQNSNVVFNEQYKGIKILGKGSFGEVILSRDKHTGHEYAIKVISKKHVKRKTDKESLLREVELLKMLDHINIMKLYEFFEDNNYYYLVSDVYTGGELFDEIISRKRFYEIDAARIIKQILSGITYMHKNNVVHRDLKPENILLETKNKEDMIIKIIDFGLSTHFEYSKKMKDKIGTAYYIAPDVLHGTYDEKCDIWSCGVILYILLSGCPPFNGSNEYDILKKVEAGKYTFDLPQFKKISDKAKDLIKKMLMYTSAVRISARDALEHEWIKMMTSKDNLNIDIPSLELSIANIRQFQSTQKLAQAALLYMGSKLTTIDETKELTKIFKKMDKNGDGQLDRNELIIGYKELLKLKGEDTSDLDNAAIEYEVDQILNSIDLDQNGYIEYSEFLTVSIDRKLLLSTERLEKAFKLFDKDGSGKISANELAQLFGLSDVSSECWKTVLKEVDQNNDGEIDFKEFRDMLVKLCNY

Calcium-dependent protein kinase 1 (Plasmodium falciparum (isolate 3D7)), sequence (P62344 whole entry, looked up): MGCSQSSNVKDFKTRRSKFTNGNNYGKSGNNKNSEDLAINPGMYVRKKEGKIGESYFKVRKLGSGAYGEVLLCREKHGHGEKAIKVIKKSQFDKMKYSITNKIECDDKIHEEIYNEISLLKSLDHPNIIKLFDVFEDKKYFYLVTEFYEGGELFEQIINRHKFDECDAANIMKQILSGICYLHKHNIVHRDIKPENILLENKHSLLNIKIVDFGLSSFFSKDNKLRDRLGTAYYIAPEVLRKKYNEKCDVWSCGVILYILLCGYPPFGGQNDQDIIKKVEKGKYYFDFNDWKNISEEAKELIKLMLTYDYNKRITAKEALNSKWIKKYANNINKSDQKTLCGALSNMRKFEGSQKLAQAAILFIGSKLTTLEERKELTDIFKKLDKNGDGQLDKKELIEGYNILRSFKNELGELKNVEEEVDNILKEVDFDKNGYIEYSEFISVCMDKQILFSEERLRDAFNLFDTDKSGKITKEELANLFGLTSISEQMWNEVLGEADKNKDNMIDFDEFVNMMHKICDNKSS
Plasmodium falciparum protein kinase 6 (PK6, PF3D7_1337100), sequence (Q8IDW1 1-305): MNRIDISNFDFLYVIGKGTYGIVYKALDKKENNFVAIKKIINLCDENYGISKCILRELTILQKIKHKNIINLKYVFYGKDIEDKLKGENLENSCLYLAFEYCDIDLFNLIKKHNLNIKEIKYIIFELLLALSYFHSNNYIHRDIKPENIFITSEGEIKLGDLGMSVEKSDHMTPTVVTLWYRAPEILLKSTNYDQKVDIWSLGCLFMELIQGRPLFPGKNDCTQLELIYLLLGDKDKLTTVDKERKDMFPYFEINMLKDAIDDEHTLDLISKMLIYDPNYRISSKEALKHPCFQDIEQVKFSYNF
Protein kinase 7 (PK7), Plasmodium falciparum 3D7 (PF3D7_0213400), sequence (Q7YTF7 1-343): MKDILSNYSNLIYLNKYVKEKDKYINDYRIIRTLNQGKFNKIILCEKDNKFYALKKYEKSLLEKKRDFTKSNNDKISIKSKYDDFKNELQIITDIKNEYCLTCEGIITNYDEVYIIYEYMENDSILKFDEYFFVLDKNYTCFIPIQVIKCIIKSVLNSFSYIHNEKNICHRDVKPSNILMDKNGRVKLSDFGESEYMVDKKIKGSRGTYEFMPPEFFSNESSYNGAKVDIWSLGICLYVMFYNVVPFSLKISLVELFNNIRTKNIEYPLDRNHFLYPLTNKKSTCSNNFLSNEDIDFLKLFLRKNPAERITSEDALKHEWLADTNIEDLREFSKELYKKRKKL
L-lactate dehydrogenase (Plasmodium falciparum (isolate CDC / Honduras)), sequence (Q27743 whole entry, looked up): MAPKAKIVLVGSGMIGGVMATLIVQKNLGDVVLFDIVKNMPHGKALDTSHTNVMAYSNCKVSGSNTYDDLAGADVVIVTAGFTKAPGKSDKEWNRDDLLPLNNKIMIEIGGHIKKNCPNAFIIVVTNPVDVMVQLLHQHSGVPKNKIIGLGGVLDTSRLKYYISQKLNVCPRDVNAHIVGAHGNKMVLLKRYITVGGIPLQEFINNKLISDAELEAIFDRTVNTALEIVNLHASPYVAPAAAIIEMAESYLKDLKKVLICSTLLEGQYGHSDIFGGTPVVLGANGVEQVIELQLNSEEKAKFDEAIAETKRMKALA

## CC1CCN(Cc2cccc(C(=O)NCc3ccc(F)c(-c4cccc(CN5CCN[C@@H](C)C5)c4)c3)c2)CC1
[1]
  growth inhibition: 64% (active)
[2]
  inhibition: 26%
[3]
  inhibition: 2%
[4]
  growth inhibition: 91% (active)
[5]
  outcome: inactive
[6]
  outcome: inactive
[7]
  outcome: inactive
[8]
  outcome: inactive

## Cc1ccc(OCCCCONC(=O)c2ccccc2)cc1
[1]
  growth inhibition: 1%
[2]
  inhibition: 6%
[3]
  inhibition: -2%
[4]
  growth inhibition: 96% (active)
[5]
  outcome: inactive
[6]
  outcome: inactive
[7]
  outcome: inactive
[8]
  outcome: inactive

## CC1(C)N=C(N)N=C(N)N1OCOc1ccc(Cl)cc1
[1]
  growth inhibition: 96% (active)
[2]
  inhibition: 68% (active)
[3]
  inhibition: 6%
[4]
  growth inhibition: 94% (active)
[5]
  outcome: inactive
[6]
  outcome: inactive
[7]
  outcome: inactive
[8]
  outcome: inactive

## CC(C)(C)c1ccc(CN2CCCCC(NC(=O)c3cc(-c4cccc(F)c4)cs3)C2)cc1 (stereo not given)
[1]
  growth inhibition: 84% (active)
[2]
  inhibition: 8%
[3]
  inhibition: -3%
[4]
  growth inhibition: 98% (active)
[5]
  outcome: inactive
[6]
  outcome: inactive
[7]
  outcome: inactive
[8]
  outcome: inactive

## Cc1cc(N[C@@H](CC(C)C)C(=O)NCCc2ccccc2)nc(Nc2ccccc2)n1
[1]
  growth inhibition: 38%
[2]
  inhibition: 1%
[3]
  inhibition: 1%
[4]
  growth inhibition: 100% (active)
[5]
  outcome: inactive
[6]
  outcome: inactive
[7]
  outcome: inactive
[8]
  outcome: inactive

## Cc1cnc(NCC2CCCCC2)nc1NCC(=O)Nc1ccccc1
[1]
  growth inhibition: 51% (active)
[2]
  inhibition: 21%
[3]
  inhibition: 0%
[4]
  growth inhibition: 90% (active)
[5]
  outcome: inactive
[6]
  outcome: inactive
[7]
  outcome: inactive
[8]
  outcome: inactive

## O=C(/C=C/c1ccccc1O)N1CCC(CCN2CCC(c3c[nH]c4ccccc34)CC2)CC1
[1]
  growth inhibition: 15%
[2]
  inhibition: 46%
[3]
  inhibition: -1%
[4]
  growth inhibition: 100% (active)
[5]
  outcome: inactive
[6]
  outcome: inactive
[7]
  outcome: inactive
[8]
  outcome: inactive

## CC1(C)Cc2c(oc3ncn(CCn4cnc5oc6c(c5c4=N)CC(C)(C)SC6)c(=N)c23)CS1
[1]
  growth inhibition: 93% (active)
[2]
  inhibition: -11%
[3]
  inhibition: 0%
[4]
  growth inhibition: 98% (active)
[5]
  outcome: inactive
[6]
  outcome: inactive
[7]
  outcome: inactive
[8]
  outcome: inactive

## Cn1c(Nc2nnc(C3CC3)s2)nc2cc(Nc3ccnc(Nc4cccc(CS(C)(=O)=O)c4)n3)ccc21
[1]
  growth inhibition: 83% (active)
[2]
  inhibition: -6%
[3]
  inhibition: -1%
[4]
  growth inhibition: 97% (active)
[5]
  outcome: inactive
[6]
  outcome: inactive
[7]
  outcome: inactive
[8]
  outcome: inactive

## CCc1c(C)c(C#N)c2nc3ccccc3n2c1NCc1ccco1
[1]
  growth inhibition: 90% (active)
[2]
  inhibition: -3%
[3]
  inhibition: 6%
[4]
  growth inhibition: 99% (active)
[5]
  outcome: inactive
[6]
  outcome: inactive
[7]
  outcome: inactive
[8]
  outcome: inactive

## CCc1cc2c(cc1CC)CC(NC[C@@H](O)c1ccc(O)c3[nH]c(=O)ccc13)C2
[1]
  growth inhibition: 9%
[2]
  inhibition: -3%
[3]
  inhibition: -4%
[4]
  growth inhibition: 101% (active)
[5]
  outcome: inactive
[6]
  outcome: inactive
[7]
  outcome: inactive
[8]
  outcome: inactive

## Cc1c(C(=O)Nc2cc(Sc3ccc(F)cc3)cc([N+](=O)[O-])c2)sc2ncn(Cc3cccc(F)c3)c(=O)c12
[1]
  growth inhibition: 53% (active)
[2]
  inhibition: -1%
[3]
  inhibition: 5%
[4]
  growth inhibition: 100% (active)
[5]
  outcome: inactive
[6]
  outcome: inactive
[7]
  outcome: inactive
[8]
  outcome: inactive

## CCCC(=O)Nc1ccc(OCCCCN(Cc2ccccc2C(F)(F)F)c2ccc(C(F)(F)F)c(C#N)c2)cc1
[1]
  growth inhibition: 94% (active)
[2]
  inhibition: 6%
[3]
  inhibition: 0%
[4]
  growth inhibition: 94% (active)
[5]
  outcome: inactive
[6]
  outcome: inactive
[7]
  outcome: inactive
[8]
  outcome: inactive

## COc1ccc(-c2cnc3ccc(NCc4ccc(S(N)(=O)=O)cc4)nn23)cn1
[1]
  growth inhibition: 98% (active)
[2]
  inhibition: 16%
[3]
  inhibition: 0%
[4]
  growth inhibition: 98% (active)
[5]
  outcome: inactive
[6]
  outcome: inactive
[7]
  outcome: inactive
[8]
  outcome: inactive

## O=C(Nc1ccc(-c2nc3ccccc3[nH]2)cc1)C1CCN(Cc2ccccc2)CC1
[1]
  growth inhibition: 82% (active)
[2]
  inhibition: 12%
[3]
  inhibition: 4%
[4]
  growth inhibition: 100% (active)
[5]
  outcome: inactive
[6]
  outcome: inactive
[7]
  outcome: inactive
[8]
  outcome: inactive

## Cc1nc(N)nc(N)c1OCc1ccc(Cl)c(Cl)c1
[1]
  growth inhibition: 5%
[2]
  inhibition: 14%
[3]
  inhibition: -2%
[4]
  growth inhibition: 97% (active)
[5]
  outcome: inactive
[6]
  outcome: inactive
[7]
  outcome: inactive
[8]
  outcome: inactive

## COc1ccc2nccc(NC(=O)N3CCC(NCCOc4cc(F)cc(F)c4)CC3)c2n1
[1]
  growth inhibition: 38%
[2]
  inhibition: 14%
[3]
  inhibition: -2%
[4]
  growth inhibition: 86% (active)
[5]
  outcome: inactive
[6]
  outcome: inactive
[7]
  outcome: inactive
[8]
  outcome: inactive

## CN(C)c1ccc2nc(N)nc(N)c2c1Cl
[1]
  growth inhibition: -1%
[2]
  inhibition: 68% (active)
[3]
  inhibition: 2%
[4]
  growth inhibition: 98% (active)
[5]
  outcome: inactive
[6]
  outcome: inactive
[7]
  outcome: inactive
[8]
  outcome: inactive

## CC1CCCC(Nc2noc(-c3sccc3Br)n2)C1 (stereo not given)
[1]
  growth inhibition: 99% (active)
[2]
  inhibition: 7%
[3]
  inhibition: 0%
[4]
  growth inhibition: 102% (active)
[5]
  outcome: inactive
[6]
  outcome: inactive
[7]
  outcome: inactive
[8]
  outcome: inactive

## CS(=O)(=O)c1ccc(-n2nc(C(F)(F)F)cc2-c2ccc(/C=N/OCC(=O)O)o2)cc1
[1]
  growth inhibition: 0%
[2]
  inhibition: -15%
[3]
  inhibition: -7%
[4]
  growth inhibition: 87% (active)
[5]
  outcome: inactive
[6]
  outcome: inactive
[7]
  outcome: inactive
[8]
  outcome: inactive
